Growth data for 7 molecules are collected here from PubChem BioAssay (NCI).

Each structure is given as a SMILES string. About 83,000 compounds went through this panel and 20% of them were active in at least one assay; those are over-represented in the sample as a whole.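 Note: values are percent growth. 100 is the growth of untreated cells, values between 100 and 0 indicate rising inhibition; between -100 and 0 indicates cell death.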 Unmarked numbers belong to inactive results. Activity calls are given as the source filed them. How the source made its calls: active means growth percent below 10; inactive means the rest.

What all share (experiment): NCI-60 one-dose screen, 48 h (100 = growth as untreated, 0 = no growth, -100 = all killed)
Common to all, as to details: 10 µM unless noted

Test [1] deals with NCI-H23 lung.
Test [2] deals with NCI-H226 lung.
Test [3] deals with NCI-H322M lung.
Test [4] relates to HOP-62 NSCLC.
Test [5] relates to NCI-H460 lung.
Test [6] concerns HOP-92 NSCLC.
In test [7] the test system is NCI-H522 lung.
In test [8] the test system is A549/ATCC NSCLC.
Test [9] deals with 786-0 renal.
The subject of test [10] is COLO 205 colon.
Test [11] deals with DU-145 prostate.
Test [12] has as its system K-562 leukemia.
The subject of test [13] is MALME-3M melanoma.
For test [14], the system named is MDA-MB-231 breast.
In test [15] the test system is RXF 393 renal.
Test [16] concerns SF-268 CNS.
The test system of test [17] is SF-295 CNS.
Test [18] relates to SF-539 CNS.
The subject of test [19] is UACC-257 melanoma.
Test [20] concerns M14 melanoma.

As to `O=C(O)C(C(=O)O)c1cccc2ccccc12`, the growth is 99.9% in test [1]; 102% in [2]; 101% in test [3]; 92.7% in [4]; 104% in test [5]; 94.5% in test [6]. Besides, the growth was 88.9% in test [7]; 94.4% in [8]; 95.4% in test [9]; 110% in test [10]; 105% in test [11]; 93.8% in test [12]. In addition, the growth in [13] was 107%; in test [14], 108%; in [15], 107%; in [16], 98%; in test [17], 101%; in test [18] it was 94.5%. Moreover, the results for the growth in [19] and in test [20] were 88.1% and 101%, respectively.
Consider `CCSc1ccc(C2C(Br)C(=O)N2c2cc(OC)c(OC)c(OC)c2)cc1` (stereo not given), for which the growth is 25.2% in [1]; 50.2% in [2]; 50.5% in test [3]; 30% in test [4]; 10.1% in test [5]; 28.2% in test [6]. For the same molecule, the growth in test [7] is 7.68% (active); in [8], 18.2%; in [9] it was 8.1% (active); in test [10] it was -38.5% (active); in test [11], 12.3%; in test [12], 8.26% (active). Moreover, the growth in test [13] is 70.1%; in test [14] it was 19.7%; in test [15] it was 2.05% (active); in test [16] it was 38.7%; in test [17], 15.7%; in test [18], -1.17% (active). The growth in test [19] was 45.2%; in test [20], 4.2% (active).
For the molecule `C=C(C)[C@@H]1CC[C@]2(C(=O)OCCOCCOCC[P+](c3ccccc3)(c3ccccc3)c3ccccc3)CC[C@]3(C)[C@H](CC[C@@H]4[C@@]5(C)CC[C@H](C)C(C)(C)[C@@H]5CC[C@]43C)[C@@H]12`, the growth in test [1] is -80% (active); in test [2], -70.9% (active); in test [3], -98.1% (active); in [4], -79.5% (active); in test [5], -78% (active); in [6] it was -83.3% (active). For the same molecule, the growth in test [7] is -80.6% (active); in [8], -83.7% (active); in [9] it was -83.3% (active); in test [10] it was -82.2% (active); in test [11], -92.1% (active); in test [12], -65.7% (active). Besides, the growth in test [13] is -79.4% (active); in test [14], -74% (active); in test [15], -85.3% (active); in test [16], -74.5% (active); in test [17] it was -87.5% (active); in test [18], -90.3% (active). Further, the figures for the growth in [19] and in test [20] were -88.1% (active) and -77.4% (active), respectively.
As for `O=C(Nc1cccc(-c2cccc(F)c2)c1)C1CCN(Cc2cccc3cccnc23)CC1`, the growth is 69.2% in test [1]; 71.5% in test [2]; 78.2% in test [3]; 63.8% in test [4]; 37% in test [5]; 44.2% in test [6]. The growth in test [7] was 47.3%; in test [8] it was 71.9%; in test [9] it was 47.5%; in test [10], -81% (active); in test [11], 72%; in test [12], -37.6% (active). In addition, the growth in test [13] is -50% (active); in test [14] it was 37.8%; in test [15], 68.6%; in test [16] it was 56.8%; in test [17], 56.1%; in [18], 69.5%. The growth in test [19] is -2.39% (active); in [20], -54% (active).
Consider `COC(=O)/C=C1\SC(=Nc2ccc(C(F)(F)F)cc2)N(CCc2c[nH]c3ccccc23)C1=O`, for which the growth was -4.71% (active) in test [1]; -62.7% (active) in test [2]; -11% (active) in test [3]; -64.2% (active) in test [4]; -47.4% (active) in test [5]; -48.7% (active) in [6]. The growth is -65% (active) in [7]; 3.32% (active) in [8]; -74.1% (active) in test [9]; -62.9% (active) in test [10]; -65.4% (active) in [11]; -0.591% (active) in [12]. The growth in test [13] was -89.6% (active); in [14], -63.7% (active); in test [15], -70.2% (active); in test [16], -3.91% (active); in test [17], -81.4% (active); in test [18], -91.2% (active). Moreover, the growth was -50.3% (active) in test [19] and -45.6% (active) in [20].
Regarding `COC1=CC2C=C(C3N(c4ccccc4)NC(=O)[C@@H]4CCCN34)C(=O)NC2C=C1` (stereo not given in full), the growth in test [1] was 89.7%; in test [2], 105%; in [3] it was 93.5%; in [4], 93.1%; in test [5] it was 110%; in [6], 124%. Also, the growth was 87.6% in test [7]; 107% in [8]; 99.5% in test [9]; 111% in test [10]; 112% in [11]; 93.3% in test [12]. Moreover, the growth in test [13] was 113%; in test [14], 111%; in test [15] it was 116%; in [16] it was 99.8%; in test [17], 103%; in test [18] it was 109%. Moreover, the growth was 108% in [19] and 101% in test [20].
In the case of `C=C1C(=O)O[C@H]2[C@H]1CC/C(COC(=O)NCC(=O)Nc1ccc(OC)c(C(N)=O)c1O)=C\CC[C@@]1(C)O[C@@H]21`, the growth in [1] was 95.6%; in [2], 83.3%; in test [3], 92.2%; in test [4], 85.4%; in [5], 97%; in test [6], 14.6%. For the same molecule, the growth in test [7] is -25.1% (active); in [8] it was 86.3%; in [9], 58.7%; in test [10] it was 10.8%; in test [11], 66.4%; in test [12] it was 8.95% (active). In addition, the growth was 59.7% in [13]; 68.2% in [14]; 16.5% in test [15]; 70.8% in test [16]; 101% in test [17]; 7.54% (active) in test [18]. Also, the growth in [19] was 53.3%; in test [20] it was 62.9%.
